ssDAF-12 act – S. stercoralis DAF-12 nuclear receptor activators, primary screen, cell-based, luminescence, HEK293, GRIP1 co-expression, lit1-tk-luc | AID 652126, 2013 | hit rate 1% among 370,000 | Nuclear hormone receptor DAF-12 (Strongyloides stercoralis) | activation, % at 6.8 µM | HEK293 ssDAF-12/GRIP1 lit1-tk-luc reporter; % of 3 µM dafachronic acid response;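 active = activation above the mean over all tested compounds plus 3 SD, cut at about 0.9% in these data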
hcDAF12 agonist – H. contortus DAF-12 nuclear receptor activators, primary screen, cell-based, luminescence, HEK293, lit1-tk-luc reporter; HEK293 hcDAF-12 lit1-tk-luc reporter; 0% DMSO, 100% Δ7-dafachronic acid; activation, % at 6.8 µM; hit rate 1.4% among 370,000;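 active = activation above the mean of all tested compounds plus 3 SD, cut at about 5.5% in these data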
SMARCA2 act – SMARCA2 (BRM) function activators, primary screen, cell-based, luminescence, high throughput; MG213 cells, MMTV-luciferase reporter, dexamethasone, overnight; activation, % at 9.1 µM; hit rate 1% among 370,000; AID 652017, 2013; in the data active = activation above about 7.8%
DAX1 inh-1 – DAX1 (NR0B1) inhibitors, primary screen, cell-based, HEK293, Gal4-DAX1, luciferase luminescence | Nuclear receptor subfamily 0 group B member 1 (Homo sapiens), P51843 | HEK293 Gal4-DAX1 luciferase reporter | inhibition, % at 6.75 µM | hit rate 0.99% among 340,000 | AID 504766, 2011;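 active = inhibition above the mean over all tested compounds plus 3 SD, cut at about 4.2% in these data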;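 also: inhibition shows as a rise in luminescence from relieved DAX1 repression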
hgDAF-12 ag – H. glycines DAF-12 receptor agonists, primary screen, cell-based, luminescence, HEK293, GAL4 fusion, UAS-luciferase; Nuclear hormone receptor DAF-12 (Heterodera glycines), GAL4 fusion; HEK293 GAL4-hgDAF12 UAS-luciferase reporter, agonist luminescence; normalized to butyrate control; activation, % at 6.8 µM; hit rate 1.8% among 370,000;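 active = activation above a cutoff set at the mean of all screened compounds plus 3 SD, cut at about 10% in these data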
DAX1 inh-2 – DAX1 (NR0B1) inhibitors on StAR promoter, primary screen, cell-based, luminescence, SF-1 (NR5A1), full-length DAX-1 | inhibition, % at 6.8 µM | HEK293T StAR-luciferase reporter, SF-1/DAX-1 repression relief | hit rate 1.1% among 370,000 | AID 652010, 2013;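 active = inhibition above the mean over all tested compounds plus 3 SD, cut at about 3.6% in these data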;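 also: higher inhibition means more luminescence from relief of DAX-1 repression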
DAX1 inh confirm – DAX1 (NR0B1) inhibitors relieving SF-1 repression, confirmation, cell-based, luminescence, HEK293T, full-length DAX-1, SF-1 activated StAR promoter; shares compounds with DAX1 inh-2; HEK293T StAR-promoter luciferase reporter, SF-1/DAX-1 repression; inhibition, % at 6.8 µM; hit rate 87% among 2,400; AID 652134, 2013;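 active = inhibition above the average of every tested compound plus 3 SD, cut at about 3.8% in these data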
SF1 AF2mut Luc – StAR reporter signal changes without DAX1, counter-screen for DAX1 inhibitor project, cell-based, luminescence, AF-2 mutant SF-1, transactivation; inhibition, % at 6.8 µM; hit rate 78% among 2,400; HEK293 StAR-luciferase, SF-1 AF2 mutant; shares compounds with DAX1 inh-2;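 active = inhibition above the mean of all tested compounds plus 3 SD, cut at about 3% in these data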
SMARCA2 conf – SMARCA2 (BRM) function activators, confirmation, cell-based, luminescence, triplicate; shares compounds with SMARCA2 act; MG213 cells, MMTV-luciferase with dexamethasone, overnight; MG213 cells expressing E1A, Rb sequestered; DMSO wells 0%, reference activator 100%; activation, % at 9.1 µM; hit rate 30% among 3,500; AID 652260, 2013;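 active = activation above its plate's cutoff, the mean activation of tested wells plus 3 SD, cut at about 7.9% in these data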
VP16 Luc act – GAL4-VP16 luciferase reporter activation, counter-screen for SMARCA2 (BRM) activator project, cell-based, pG5luc, luminescence, high throughput; AID 686939, 2013; activation, % at 9.1 µM; hit rate 41% among 3,500; HEK293 GAL4-VP16 pG5luc reporter; scaled: DMSO wells 0%, SAHA wells 100%; shares compounds with SMARCA2 act;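 active = activation above the solvent-only control well mean plus 3 SD, averaged across control plates, cut at about 5.2% in these data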
LXRb hcDAF ctr – LXR agonists, Gal4 luciferase reporter, confirmation, counter-screen for hcDAF-12 agonist project, cell-based, luminescence, HEK293, H. contortus campaign; shares compounds with hcDAF12 agonist; HEK293 Gal4-LXR tk-luc reporter, 24 h; normalized: DMSO 0%, positive control 100%; activation, % at 6.8 µM; 3,400 tested, under 10 active; AID 743027, 2013;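 active = mean percent activation of the reporter above a cutoff set as the average over tested compounds plus their standard deviation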
Target sequence (P55055 whole entry, looked up, the tested form may be a part): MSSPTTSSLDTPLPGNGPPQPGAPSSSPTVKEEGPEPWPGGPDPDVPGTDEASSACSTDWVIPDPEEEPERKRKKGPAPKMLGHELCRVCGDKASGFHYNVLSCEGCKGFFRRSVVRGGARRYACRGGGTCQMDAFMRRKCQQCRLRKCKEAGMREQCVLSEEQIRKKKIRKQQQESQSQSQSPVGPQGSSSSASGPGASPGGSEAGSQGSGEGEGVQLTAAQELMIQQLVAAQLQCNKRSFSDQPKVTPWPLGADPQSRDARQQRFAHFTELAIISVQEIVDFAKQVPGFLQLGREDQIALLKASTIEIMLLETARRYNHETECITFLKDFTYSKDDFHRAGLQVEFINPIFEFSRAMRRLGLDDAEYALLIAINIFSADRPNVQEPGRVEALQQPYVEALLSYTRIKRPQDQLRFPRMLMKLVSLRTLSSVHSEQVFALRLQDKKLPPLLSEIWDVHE
hcDAF12 ag – H. contortus DAF-12 receptor agonists, confirmation, cell-based, luminescence, HEK293, lit1-tk-luc, triplicate | shares compounds with hcDAF12 agonist | HEK293 hcDAF-12 lit1-tk-luc reporter; % of Δ7-dafachronic acid response | activation, % at 6.8 µM | hit rate 61% among 3,400;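 active = mean activation across triplicate tests above the threshold derived from the earlier primary screen, cut at about 5.5% in these data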
Of the large screens only hits and unclear results are named; the others gave an inactive call (follow-up assays come after a bar, where shown). Sampled rows, rich in hits. Any-hit rate of the full collection: about 4.8%.

Cc1ccc(/C=N/Nc2nc3ccccc3s2)o1	ssDAF-12 act 2.8, hcDAF12 agonist 21, hgDAF-12 ag 13, DAX1 inh-2 6.2 | DAX1 inh confirm 16 | SF1 AF2mut Luc 9.1 | LXRb hcDAF ctr inactive | hcDAF12 ag 21
Oc1cccc(/C=N/Nc2cccc3cccnc23)c1	ssDAF-12 act 3.7, hcDAF12 agonist 21, hgDAF-12 ag 23, DAX1 inh-2 5.7 | DAX1 inh confirm 20 | SF1 AF2mut Luc 10 | LXRb hcDAF ctr inactive | hcDAF12 ag 25
Cc1ccc(NC(=O)c2ncn(CCCN3CCN(c4ccccn4)CC3)n2)cc1C	none
COc1ccc(-c2noc(N3CCC(C(=O)NCCCN4CCCC(C)C4)CC3)n2)cc1 (configuration not stated)	none
O=C1NC(=Nc2ccccc2)S/C1=C/c1cccnc1	none
COc1ccc(-c2csc(-c3ccccc3)n2)c(OC)c1	ssDAF-12 act 2.4, hcDAF12 agonist 15, DAX1 inh-1 4.6, hgDAF-12 ag 22, DAX1 inh-2 8.9 | DAX1 inh confirm 18 | SF1 AF2mut Luc 8.5 | LXRb hcDAF ctr inactive | hcDAF12 ag 11
Cc1ccc(C(=O)/C=C/Nc2ccccc2C(N)=O)cc1	ssDAF-12 act 1.8, hcDAF12 agonist 7.0, hgDAF-12 ag 11.6, DAX1 inh-2 4.7 | DAX1 inh confirm 12.4 | SF1 AF2mut Luc 7.0 | LXRb hcDAF ctr inactive | hcDAF12 ag 7.0
Cc1ccn2c(CC(C)(C)C)c(-c3ccc(F)cc3)nc2c1	hcDAF12 agonist 6.7, DAX1 inh-2 5.6 | DAX1 inh confirm 8.8 | SF1 AF2mut Luc 6.6 | LXRb hcDAF ctr inactive | hcDAF12 ag inactive
NC(=O)C1CCN(CC(=O)Nc2ccccc2Sc2ccc(Cl)cc2)CC1	none
CCCn1c(/C=N/Nc2nc3ccccc3[nH]2)nc2ccccc21	none
CC(C)(C)c1ccc(/C=N/NC(=O)c2ccccn2)cc1	hcDAF12 agonist 7.2, SMARCA2 act 9.8, hgDAF-12 ag 13.0, DAX1 inh-2 11.5 | DAX1 inh confirm 13.8 | SF1 AF2mut Luc 6.2 | SMARCA2 conf inactive | VP16 Luc act 9.0 | LXRb hcDAF ctr inactive | hcDAF12 ag 9.5
CCCCCc1c(C)nc(SCC(=O)O)[nH]c1=O	none
Cc1cccc(NC(=O)c2cnc3sccn3c2=O)c1	ssDAF-12 act 0.9, hcDAF12 agonist 6.9, hgDAF-12 ag 13, DAX1 inh-2 6.5 | DAX1 inh confirm 12 | SF1 AF2mut Luc 4.4 | LXRb hcDAF ctr inactive | hcDAF12 ag 13
CCOC(=O)c1sc(=NC(=O)c2ccccc2Br)n(C)c1C	hcDAF12 agonist 13, hgDAF-12 ag 11, DAX1 inh-2 7.4 | DAX1 inh confirm 9.6 | SF1 AF2mut Luc 4.2 | LXRb hcDAF ctr inactive | hcDAF12 ag 10
COc1c(O)cc2oc(-c3ccc(O)cc3)cc(=O)c2c1O	hcDAF12 agonist 9.6, hgDAF-12 ag 11, DAX1 inh-2 5.2 | DAX1 inh confirm 10 | SF1 AF2mut Luc inactive | LXRb hcDAF ctr inactive | hcDAF12 ag 6.8
COc1ccc(-n2c(SCC(=O)Nc3ccccc3-c3ccccc3)nnc2-c2ccccn2)cc1	none (no result: DAX1 inh-1)
COc1ccc(CNC(=O)CCNS(=O)(=O)c2ccc(Cl)cc2)cc1	none
C/C(=N\Nc1cccc2cccnc12)c1ccccc1O	ssDAF-12 act 4.2, hcDAF12 agonist 25, DAX1 inh-1 9.6, hgDAF-12 ag 25, DAX1 inh-2 5.6 | DAX1 inh confirm 14 | SF1 AF2mut Luc 4.3 | LXRb hcDAF ctr inactive | hcDAF12 ag 20
CCN1CCN(C(=S)Nc2ccc3nc(N4CCN(CC)CC4)cc(C)c3c2)CC1	none
Cn1ccc(C(=O)Nc2sc3c(c2C(N)=O)CCCCC3)n1	hcDAF12 agonist 7.8, hgDAF-12 ag 12, DAX1 inh-2 10 | DAX1 inh confirm 4.9 | SF1 AF2mut Luc inactive | LXRb hcDAF ctr inactive | hcDAF12 ag 6.9
CCOC(=O)c1c(C)c[nH]c1C	none (no result: DAX1 inh-1)
O/N=C/c1cc(Br)cc(Br)c1OCc1ccccc1	none
O=C(CN(C(=O)Cn1nnc(-c2cccs2)n1)c1ccc2c(c1)OCCO2)NCC1CCCO1 (configuration not stated)	none
Cc1cc(C)c(C(=O)Nc2ccc3c(c2)OCCO3)c(C)c1	none
COC(CN(C(=O)CCl)C(C(=O)NC1CCCCC1)c1ccc(C)cc1)OC (configuration not stated)	none
CCC[N+](C)(C)C(C)C(OC(C)=O)c1ccccc1 (configuration not stated)	none
CCOc1ccc(Cl)cc1S(=O)(=O)NC1CCCC1	none
